In PubChem BioAssay AID2238 (Southern Research Specialized Biocontainment Screening …, 2010):
Active and inactive are the calls of the source. How the calls were made is not given here.

Assay: antiviral protection of cells from WNV – synthesized analogs, SAR follow-up (AID 2238)
Settings: West Nile virus CPE inhibition in cells; max CPE inhibition: measured here: maximum CPE inhibition observed, at 40 µM, stronger effect = higher value unless noted; series mostly up to 40 µM; CPE inhibition: at the top concentration

| Structure (SMILES) | max CPE inhibition | CPE inhibition |
| --- | --- | --- |
| COc1ccc(-c2csc(N(CCCN(C)C)C(=O)c3ccccc3C)n2)cc1 | 60.8% [measured here: maximum CPE inhibition observed, at 80 µM, stronger effect = higher value] | – |
| CC1CC(C)CN(C(=O)CSc2nc3ccccc3c(=O)n2-c2ccc(F)cc2)C1 (stereo not drawn) | 2.88% | 2.88% (inactive) |
| CC1CCN(CCCNC(=O)c2cc3c(s2)-c2ccccc2OC3)CC1 | 73.1% [measured here: maximum CPE inhibition observed, at 20 µM, stronger effect = higher value] | – |
| O=C(CSc1nc2ccccc2c(=O)n1-c1ccc(F)cc1)Nc1ccc2c(c1)CCC2 | 65.2% | – |
| COc1ccc(-c2csc(N(CCCN(C)C)C(=O)c3ccccc3Cl)n2)cc1 | 69.5% | – |
| Cc1ccc2nc3n(c(=O)c2c1)CCC3 | 2.12% | 1.5% (inactive) |
